# Results as given in PubChem BioAssay (NCI).
# About 83,000 compounds went through this panel and 20% of them were active in at least one assay; those are over-represented in the sample as a whole.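 Growth was measured after 48 h exposure to one concentration of compound in 96-well plates. Values under 10 count as active.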 A number with no mark means an inactive call. Calls of active or inactive are those of the source.
# Experiments:
# Assay in all cases: NCI-60 one-dose screen, 48 h (100 = growth as untreated, 0 = no growth, -100 = all killed)
# Details in all cases: 10 µM unless noted
# SK-MEL-2 melanoma = test system: SK-MEL-2 melanoma
# EKVX NSCLC = test system: EKVX NSCLC
# SN12C renal = test system: SN12C renal
# UO-31 renal = test system: UO-31 renal
# TK-10 renal = test system: TK-10 renal
# A498 renal = test system: A498 renal
# CCRF-CEM leukemia = test system: CCRF-CEM leukemia
# MOLT-4 leukemia = test system: MOLT-4 leukemia
# SR leukemia = test system: SR leukemia
# RPMI-8226 leukemia = test system: RPMI-8226 leukemia
# OVCAR-8 ovarian = test system: OVCAR-8 ovarian
# OVCAR-5 ovarian = test system: OVCAR-5 ovarian
# OVCAR-4 ovarian = test system: OVCAR-4 ovarian
# SK-OV-3 ovarian = test system: SK-OV-3 ovarian
# IGROV1 ovarian = test system: IGROV1 ovarian
# OVCAR-3 ovarian = test system: OVCAR-3 ovarian
# HS 578T breast = test system: HS 578T breast
# NCI/ADR-RES ovarian = test system: NCI/ADR-RES ovarian
Compound,growth (SK-MEL-2 melanoma),growth (EKVX NSCLC),growth (SN12C renal),growth (UO-31 renal),growth (TK-10 renal),growth (A498 renal),growth (CCRF-CEM leukemia),growth (MOLT-4 leukemia),growth (SR leukemia),growth (RPMI-8226 leukemia),growth (OVCAR-8 ovarian),growth (OVCAR-5 ovarian),growth (OVCAR-4 ovarian),growth (SK-OV-3 ovarian),growth (IGROV1 ovarian),growth (OVCAR-3 ovarian),growth (HS 578T breast),growth (NCI/ADR-RES ovarian)
CCOc1ccc(-n2c(-c3cc(OC)c(OC)c(OC)c3)nnc2-c2ccc(OC)cc2N)cc1,65.6%,82.4%,91.5%,57.4%,70%,67.3%,42.3%,36.8%,19.3%,82.6%,64.5%,95.5%,74.7%,75.2%,57.2%,53.6%,77.7%,77.1%
Nc1nc(-c2cc3c(cc2Cl)NC(=O)/C3=C/c2ccc(Cl)cc2)cs1,36.6%,35.3%,48.8%,54.3%,82.3%,74.8%,19%,15.5%,13.8%,31.9%,50.8%,92%,48.6%,71.8%,34.9%,32.8%,48.1%,74.5%
O=c1cc(Cl)[nH]c(=O)[nH]1,91.8%,104%,107%,96.4%,98.1%,100%,111%,88.5%,111%,98.6%,104%,105%,109%,85.2%,109%,109%,103%,105%
N#Cc1c2c(c(N)[nH]c1=O)C(=O)NC2(O)c1ccccc1 (centres undefined),97.9%,98.1%,113%,89.1%,93%,106%,100%,95.4%,93.1%,107%,106%,111%,117%,103%,109%,102%,111%,105%
C=C1C(=O)O[C@H]2[C@H]1CC/C(COC(=O)CCCC(=O)OC/C1=C/CC[C@@]3(C)O[C@H]3[C@H]3OC(=O)C(=C)[C@@H]3CC1)=C\CC[C@@]1(C)O[C@@H]21,19.5%,51.1%,15.1%,13.6%,7.23% (active),62.6%,-11.7% (active),-19.1% (active),0.324% (active),-9.1% (active),-9.93% (active),2.2% (active),49.2%,74.5%,13.4%,-46.6% (active),47.1%,83.1%
COc1ccc(Cn2cc3c(c2-c2cc(OC)c(OC)c(OC)c2)CCc2c(CO)noc2-3)cc1,49.5%,45.8%,30.3%,30.1%,74.5%,18.2%,19.6%,16.6%,22.2%,21.7%,22.4%,56.6%,68.9%,39.9%,40.8%,5.3% (active),9.56% (active),8.59% (active)
O=C1CCC(=O)N1C1CCCCC1,103%,98.4%,100%,84.3%,105%,97.1%,108%,95.7%,96.4%,109%,112%,109%,104%,103%,91.9%,102%,97.5%,102%
COc1ccc(Cl)cc1NC(=O)c1cc2c(n1C)-c1nc(NC(=O)C(C)(C)C)sc1CC2,79.7%,76.2%,107%,53.5%,98%,94%,98.5%,72.5%,85.2%,83.4%,109%,104%,94.8%,67.7%,98.1%,105%,98.5%,93.8%
